DT40 TDP1 no CPT – qHTS for Inhibitors of human tyrosyl-DNA phosphodiesterase 1 (TDP1): qHTS in cells in absence of CPT | DT40 Tdp1-/- hTDP1 cells, no CPT, ATP luminescence, 48 h | AID 686978, 2013 | actives 15% (n = 420,000) | Potency, µM (titrated, usually from 46.2 µM), usual class: inhibitors; note: nearly all actives have a fitted effect of over 55% in size
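Growth kinetics read by CellTiter-Glo luminescence after ≥48 hr at 37 °C. Cells: DT40 Tdp1-/- stably carrying human TDP1, 400 per well, compound exposure in the absence of CPT (DMSO vehicle).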
TGFb inhibitor – blocks TGF-b signaling; Potency, µM (titrated, usually from 46.1 µM), usual class: inhibitors; HepG2 CAGA-GFP TGF-b/SMAD3 reporter, GFP fluorescence, 18 h; TGF-beta stimulated, 500 pg/mL final; AID 588855; actives 1.2% (n = 410,000); note: nearly all actives have a fitted effect of over 65% in size
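HEPG2 CAGA-GFP, 1000 cells/well; 2 h settle, 37 C; cpd via pin tool; TGF-b 500 pg/mL final; 18 h, 37 C; GFP imaging ex488/em500-530; %Activity normalised to -TGF-b and +DMSO controls; CRC fit, curve class.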
HT1080 IDH1KD tx – HT-1080 IDH1 knockdown cell toxicity (counter line). Potency, µM (top dose mostly 46.1 µM), usual class: cytotoxic. actives 2% (n = 360,000). HT-1080 IDH1 knockdown viability, ATP luminescence, 48 h. AID 686971
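% activity derives from luminescence (CellTiter-Glo), normalised to DMSO and no-cell wells. HT-1080-IDH1KD cells, 750/well, had 48 h compound exposure at 37 °C.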
HT1080NT lethal – kills 2HG-producing HT-1080-NT fibrosarcoma cells. HT-1080-NT fibrosarcoma viability, CellTiter-Glo ATP luminescence, 48 h. Potency, µM (highest dose often 46.1 µM), hits mostly cytotoxic. actives 1.6% (n = 360,000). AID 686970;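 note: NT is the 2HG producing partner of a matched IDH1 knockdown line; nearly all actives have a fitted effect of over 55% in size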
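Viability of the 2HG-overproducing fibrosarcoma line after 48 hours of compound exposure at 37 degrees C was determined by luminescence with CellTiter-Glo, and concentration-effect curves were then fitted and categorized.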
DT40 TDP1 CPT – growth inhibition of DT40 Tdp1-/-;hTDP1 cells with camptothecin (screen for TDP1 inhibitors) | chicken DT40 Tdp1-/-;hTDP1 cells + 20 nM CPT, ATP luminescence, 48 h | Potency, µM (series often up to 46.2 µM), hits mostly inhibitors | actives 12% (n = 420,000) | AID 686979; note: nearly all actives have a fitted effect of over 55% in size
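Cell growth measured by CellTiter-Glo luminescence after a minimum 48 h, 37 C compound exposure with 20 nM CPT in Tdp1-knockout DT40 cells stably expressing hTDP1, seeded 400/well; qHTS titration format.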
HepG2 viability – counter-screen for TGF-b inhibitors: cytotoxicity in HepG2 cells | HepG2 CAGA-GFP viability, ATP luminescence, 18 h | Potency, µM (series often up to 46.1 µM), most hits filed as cytotoxic | actives 0.76% (n = 410,000) | AID 588856
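HepG2 CAGA-GFP cells (1000/well, DMEM with 1% FBS) received compound, then TGF-beta at 500 pg/mL final, and were incubated 18 hours at 37 degrees C. Viability was read by CellTiter-Glo luminescence. Media-only wells were set as complete cell-killing and DMSO as no toxicity.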
Hits are given with their value; n = inactive; u = inconclusive; x = no result given; ! = repeats disagree; [ ] = remark or other dose. Only some compounds are listed: those with a hit (about 17% of all), similar ones and a draw of the others. Calls come from the whole dose curve; as a rule, active = well fitted curve in the direction sought with a large enough effect; inconclusive = small, poorly fitted or top-dose-only effect, or another doubt; inactive = no such curve, though single readings can be large; an effect the other way counts as inactive or inconclusive.

SMILES | DT40 TDP1 no CPT | TGFb inhibitor | HT1080 IDH1KD tx | HT1080NT lethal | DT40 TDP1 CPT | HepG2 viability
Cc1cc(-n2c(C)cc(C(=O)CSc3ccc4c(c3)OCCO4)c2C)no1 | 25.9µM | n | n | n | u | n
Cc1ccc(CN2CCSc3ccc(C(=O)N4CCN(c5cccc(C)c5C)CC4)cc32)cc1 | 5.2µM | n | x | x | 8.2µM | n
C[C@H](CO)N1C[C@H](C)[C@@H](CN(C)S(C)(=O)=O)OCc2cnnn2CCCC1=O | n | n | n | n | n | n
O=[N+]([O-])c1ccc(O)c(/C=N/Nc2ncnc3c2cnn3-c2ccccc2)c1 | 3.66µM | u | u | u | 3.66µM | n
CC(NC(=O)c1cc(F)c(F)cc1Cl)C1CC2CCC1C2 (centres undefined) | u | n | n | n | n | n
CCCc1ccc(C(O)c2ncc(-c3ccccc3F)[nH]2)cc1 (centres undefined) | u | n | u | n | 18µM | n
COc1cccc(/C=N\NC(=O)C2C(=O)NCC2c2ccccc2)c1O (centres undefined) | 23µM | n | u | n | u | n
N#C/C(=C\c1ccc([N+](=O)[O-])o1)C(=O)Nc1ccc(F)cc1 | 2.3µM | n | u | u | 1.3µM | n
COc1ccc(N(C)S(=O)(=O)c2cccc(C(=O)NCC(c3cccs3)N(C)C)c2)cc1 (centres undefined) | n | n | n | n | u | n
COc1ccc(CNC(=O)Cn2ncc3c4ccccc4n(Cc4cccc(Cl)c4)c3c2=O)cc1 | u | n | x | x | u | n
COc1cc(/C=N/Nc2nn3cnnc3c3ccccc23)ccc1O | u | n | 5.6µM | u | 7.3µM | n
CCOc1ccc(-n2c(-c3ccco3)nc3c(cnn3-c3ccc(C)cc3)c2=O)cc1 | u | n | n | n | u | n
CCOc1ccc(NC(=O)Nc2cc3c(cc2N2CCCCC2)n(C)c(=O)n3C)cc1 | 13µM | u | x | x | 11.6µM | n
Cc1ccc(-c2cc(-c3ccccc3Cl)c(C#N)c(N)n2)o1 | u | n | n | n | u | n
COc1ccc(F)c(CN2CCOc3ccc(CN4CCCCC4CO)cc3C2)c1 (centres undefined) | n | x | x | x | n[9.04 µM] | x
CCN(CC(=O)Nc1ccc(NC(C)=O)cc1)C(=O)c1ccc(Sc2nncn2C)c([N+](=O)[O-])c1 | n | n | n | n | n | n
O=c1[nH]c(C2CCN(S(=O)(=O)c3ccccc3C(F)(F)F)CC2)nc2c1nnn2Cc1cccc(F)c1 | u | u | 16µM | u | u | n
CCOC(=O)/C(=N\Nc1cc(Cl)ccc1Cl)N1CCN(CC)CC1 | u | n | u | u | 21µM | n
COC(=O)c1c(SCC(=O)Nc2cccc(Cl)c2C)[nH]c2ccccc2c1=O | u | n | x | x | 23µM | n
Cc1cc(C)c2c(CN3CCN(C/C=C/c4ccccc4)CC3)cc(=O)oc2c1 | u | n | u | u | 29µM | n
CSc1nn(Cc2cccc(F)c2)c(N(C(C)=O)C(C)=O)c1S(=O)(=O)c1ccccc1 | u | u | x | x | n | n
COc1cc2c(cc1OC)n(CC(=O)NC1CCCCCC1)n1c(C)cc(=O)nc21 | n | n | n | n | n | n
CCOC(=O)c1c(-c2ccc(-c3ccccc3)cc2)csc1NC(=O)c1cccc(N2C(=O)CCC2=O)c1 | 6.5µM | n | n | n | 8.2µM | n
O=C1N/C(=N\N=C\c2cccnc2)SC1Cc1ccc(SC(F)F)cc1 (centres undefined) | 3.66µM | n | 23.1µM | u | 2.91µM | n
CCc1nnc(SCC(=O)Nc2ccc(N3CCOCC3)cc2)n1C | n | n | n | n | n | n
SMILES | DT40 TDP1 no CPT | TGFb inhibitor | HT1080 IDH1KD tx | HT1080NT lethal | DT40 TDP1 CPT | HepG2 viability
COc1ccc(CNc2nc3ccccc3n2CCN2CCOCC2)cc1 | 20.6µM | n | n | n | n | n
CC(C)C[C@@H](CSc1ccccc1)N1CCN(CCc2ccccc2)CCC1=O | 21µM | u | n | n | u | n
CCN(CC)S(=O)(=O)c1cc(NC(=O)c2cc(-c3ccccn3)nc3ccccc23)ccc1C | 15µM | n | n | u | 23µM | n
COc1cc(OC)cc(C(=O)Nc2cc3c(cc2N2CCCCC2)n(C)c(=O)n3C)c1 | n | n | x | x | u | n
NC(=O)c1ccc[n+](Cc2ccccc2)c1 | n | n | n | n | n | n
O=c1c2cc(NC(=S)NC3CCN(Cc4ccccc4)CC3)ccc2nc2n1CCCCC2 | 14.6µM | u | 18.4µM | u | u | n
CCC(Sc1nc2ccccc2c2nc(CCn3c(C)nc4ccccc43)nn12)C(=O)Nc1ccc(F)cc1 (centres undefined) | 2.3µM | n | x | x | u | n
CCN(CC)c1ccc(CNc2nc3ccccc3n2CCN2CCOCC2)cc1 | 18.4µM | u | n | n | u | n
O=C(CN1C(=O)CSc2ccc(S(=O)(=O)N3CCOCC3)cc21)NCCc1ccccc1 | n | n | n | n | n | n
COCC(=O)N1CCC(Oc2ccc(C(=O)N3CCCCCC3)cc2)CC1 | n | n | n | n | n | n
CCN(c1ccccc1)S(=O)(=O)c1ccc(C(=O)Nc2cccc(NC(C)=O)c2)cc1 | n | n | n | n | u | n
CCN1CCc2c(sc(NC(=O)C3CCCCC3)c2C(=O)OC)C1 | u | n | n | n | 26µM | n
COC(=O)c1cn([C@@H]2C[C@@H](C(=O)N3CCCCCC3)N(Cc3cc4ccccc4s3)C2)nn1 | n | x | x | x | n | x
CCSc1nc2sc3c(c2c(=O)n1-c1ccccc1)CCN(C)C3 | u | n | n | n | u | n
CCCCCCCCCCC[N+](C)(C)CC/C=C1/c2ccccc2Sc2ccc(Cl)cc21 | 2.59µM | u | u | u | 5.8µM | 20µM
CCOC(=O)c1c(C)n(C)c2cc(Br)c(O)c(O)c12 | u | u | n | n | n | n
CCOc1ccc(S(=O)(=O)N(C)CC(=O)N2CCN(CC)CC2)cc1 | n | n | n | n | n | n
COc1ccc(C(=O)/C=C/c2ccc(OC3CSC3)cc2)cc1OC | 18µM | u | n | u | u | n

Screens from PubChem.
